According to the supplement of paper PMC8975748:
Structures can show the parent of a compound that is named as a salt.

Each compound was assayed on Saccharomyces cerevisiae BY4741 SeMeCo community (assay: z-score of subpopulation abundance vs DMSO median, subpopulation auxotrophic for L; higher = larger share of this subpopulation than in DMSO controls). Settings: 10 µM; 24 h; SM minimal medium; subpopulation (auxotrophy): L.
Experimental: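 Fluorescent four-plasmid SeMeCo (self-establishing metabolically cooperating S. cerevisiae BY4741 community; plasmids pH-mRuby2, pL-mWasabi, pU-eCFP, pM-TagRFP657) was grown 24 h in minimal SM medium with each Selleck FDA-approved drug at 10 µM in 384-well plates. Cells were fixed and imaged by high-content confocal microscopy. For each auxotrophic subpopulation (and the prototroph), a z-score gives the deviation from the DMSO vehicle-control population median.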

SMILES | z-score of subpopulation abundance
COc1cc2c(cc1OC)-c1cc3ccc(OC)c(OC)c3c[n+]1CC2 [Palmatine] | 2.2
CO[C@H]1C[C@@H]2CC[C@@H](C)[C@@](O)(O2)C(=O)C(=O)N2CCCC[C@H]2C(=O)O[C@H]([C@H](C)C[C@@H]2CC[C@@H](OCCO)[C@H](OC)C2)CC(=O)[C@H](C)/C=C(\C)[C@@H](O)[C@@H](OC)C(=O)[C@H](C)C[C@H](C)/C=C/C=C/C=C/1C [Everolimus (RAD001)] | -0.87
OC(CCCN1CCCCC1)(c1ccccc1)c1ccccc1 [Diphenidol HCl] | -0.41
CNCCCN1c2ccccc2CCc2ccccc21 [Desipramine Hydrochloride] | 0.26
CCCN[C@H]1CCc2nc(N)sc2C1 [Pramipexole] | -0.15
C[n+]1ccccc1C=NO [Pralidoxime Iodide] | -0.18
Nc1c(Br)cc(Br)cc1CN[C@H]1CC[C@H](O)CC1 [Ambroxol HCl] | -1.26
COCC1=C(C(=O)OC(C)OC(=O)OC(C)C)N2C(=O)[C@@H](NC(=O)/C(=N\OC)c3csc(N)n3)[C@H]2SC1 (stereo not given in full) [Cefpodoxime proxetil] | -0.07
CCCN1CCCC[C@H]1C(=O)Nc1c(C)cccc1C [Ropivacaine HCl] | 0.47
CO/N=C(\C(=O)N[C@@H]1C(=O)N2C(C(=O)O)=C(CSc3nnnn3C)CS[C@H]12)c1csc(N)n1 [Cefmenoxime hydrochloride] | -0.06
N[C@@H](C(=O)N[C@@H]1C(=O)N2C(C(=O)O)=C(Cl)CS[C@H]12)c1ccccc1 [Cefaclor] | 0.23
NC(=O)N/N=C/c1ccc([N+](=O)[O-])o1 [Nitrofural] | -0.82
C/C=C\c1ccc(O)c(OC)c1 [Isoeugenol] | 0.4
Cc1nc(NC(=O)N2CCC[C@H]2C(N)=O)sc1-c1ccnc(C(C)(C)C(F)(F)F)c1 [Alpelisib (BYL719)] | -1.04
C[C@H]1COc2c(N3CCN(C)CC3)c(F)cc3c(=O)c(C(=O)O)cn1c23 [Levofloxacin] | -0.45
CO[C@H]1C[C@@H]2CC[C@@H](C)[C@@](O)(O2)C(=O)C(=O)N2CCCC[C@H]2C(=O)O[C@H]([C@H](C)C[C@@H]2CC[C@@H](O)[C@H](OC)C2)CC(=O)[C@H](C)/C=C(\C)[C@@H](O)[C@@H](OC)C(=O)[C@H](C)C[C@H](C)/C=C/C=C/C=C/1C [Rapamycin (Sirolimus)] | -1.39
COC(=O)C1=C(C)NC(C)=C(C(=O)OC)C1c1ccccc1[N+](=O)[O-] [Nifedipine] | 0.52
CCCNC(C)C(=O)Nc1ccccc1C (stereo not given) [Prilocaine] | 1
C/C=C1\[C@H]2C=C(C)C[C@]1(N)c1ccc(=O)[nH]c1C2 [(-)-Huperzine A (HupA)] | -0.33
C[C@]12CC[C@@H]3c4ccc(O)cc4CC[C@H]3[C@@H]1CC[C@@H]2O [Estradiol] | -0.14

SMILES | z-score of subpopulation abundance
COc1ccc([C@@H]2Sc3ccccc3N(CCN(C)C)C(=O)[C@@H]2OC(C)=O)cc1 [Diltiazem HCl] | 0.4
Cc1cccc(C)c1NC(=O)C1CCCCN1C (stereo not given) [Mepivacaine HCl] | -0.36
COc1ccc(C2CNC(=O)C2)cc1OC1CCCC1 (stereo not given) [Rolipram] | -0.37
O=C1C(=O)c2ccccc2C(O)=C1C1CCC(c2ccc(Cl)cc2)CC1 (stereo not given) [Atovaquone] | 1.54
CC(=O)N1CCN(c2ccc(OCC3COC(Cn4ccnc4)(c4ccc(Cl)cc4Cl)O3)cc2)CC1 (stereo not given) [Ketoconazole] | -0.63
O=C(O[C@H]1CN2CCC1CC2)N1CCc2ccccc2[C@@H]1c1ccccc1 [Solifenacin succinate] | -0.16
Nc1nc(N)nc(-c2cc(Cl)ccc2Cl)n1 [Irsogladine] | -0.15
CC1=C(C(=O)O)N2C(=O)[C@@H](NC(=O)[C@H](N)C3=CCC=CC3)[C@H]2SC1 [Cefradine] | 0.14
CC(C)c1nc(N(C)S(C)(=O)=O)nc(-c2ccc(F)cc2)c1/C=C/[C@@H](O)C[C@@H](O)CC(=O)O [Rosuvastatin] | 2.53
CO/N=C(\C(=O)N[C@@H]1C(=O)N2C(C(=O)O)=C(COC(N)=O)CS[C@H]12)c1ccco1 [Cefuroxime sodium] | -0.97
CC(=O)OCC(COC(C)=O)OC(C)=O [Triacetin] | -0.06
CC(=O)OCC[N+](C)(C)C [Acetylcholine iodide] | -0.73
C[N+]1(C)[C@@H]2CC[C@H]1C[C@@H](OC(=O)C(O)c1ccccc1)C2 (stereo not given in full) [Homatropine Methylbromide] | -0.63
CCC(=O)Oc1ccc2c(c1)CCC1C2CCC2(C)C(OC(=O)CC)CCC12 (stereo not drawn) [Estradiol dipropionate(17-Beta-Estradiol-3,17-Dipropionate)] | -1.37
Fc1ccc([C@@H]2CCNC[C@H]2COc2ccc3c(c2)OCO3)cc1 [Paroxetine mesylate] | 0.03
CCCN[C@H]1CCc2nc(N)sc2C1 [Pramipexole 2HCl Monohydrate] | -0.36
CC[C@H]1OC(=O)[C@H](C)[C@@H](O[C@H]2C[C@@](C)(OC)[C@@H](O)[C@H](C)O2)[C@H](C)[C@@H](O[C@@H]2O[C@H](C)C[C@H](N(C)C)[C@H]2O)[C@](C)(O)C[C@@H](C)CN(C)[C@H](C)[C@@H](O)[C@]1(C)O [Azithromycin Dihydrate] | 0.09
CC[C@@]1(O)C(=O)OCc2c1cc1n(c2=O)Cc2cc3cc(O)ccc3nc2-1 [(S)-10-Hydroxycamptothecin] | 1.09
CC(C)(C)CC(C)(C)c1ccc(OCCOCC[N+](C)(C)Cc2ccccc2)cc1 [Benzethonium Chloride] | -0.55
C[C@@H]1CC(=O)NN=C1c1ccc(NN=C(C#N)C#N)cc1 [Levosimendan] | -0.16
